# Only some compounds are listed: those with a hit (about 19% of all), similar ones and a draw of the others.
# DT40 TDP1 CPT: qHTS for Inhibitors of human tyrosyl-DNA phosphodiesterase 1 (TDP1): qHTS in cells in presence of CPT. actives 12% (n = 420,000). AID 686979, 2013. chicken DT40 Tdp1-/-;hTDP1 cells + 20 nM CPT, ATP luminescence, 48 h. Potency, µM (top dose mostly 46.2 µM), for the others: at the top dose activity change, negative = growth inhibition, actives largely listed as inhibitors; further: potency means the concentration at half of the fitted maximal effect; on the % scale 0 is the no-effect control and ±100 the full control effect; nearly all actives have a fitted effect of over 55% in size
#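 Chicken DT40 Tdp1-/- cells complemented with human TDP1, 400 cells/well, exposed to compounds plus 20 nM camptothecin for at least 48 h at 37 C; viability read as ATP content by CellTiter-Glo luminescence.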
# TGFb SMAD3 inh: qHTS for Inhibitors of TGF-b; HepG2 CAGA-GFP TGF-b/SMAD3 reporter, GFP fluorescence, 18 h; TGF-beta stimulated, 500 pg/mL final; Potency, µM (titrated, usually from 46.1 µM), for the others: at the highest dose activity, negative = inhibition, actives largely listed as inhibitors; actives 1.2% (n = 410,000); further: potency means the concentration at half of the fitted maximal effect; on the % scale 0 is the no-effect control and ±100 the full control effect; nearly all actives have a fitted effect of over 65% in size
#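 Inhibition was scored as loss of TGF-beta-induced (500 pg/mL final, 18 hours, 37 degrees C) GFP in HEPG2 cells carrying a CAGA-GFP reporter, in DMEM with 1% FBS. Well GFP was summed per cell; Activity was normalised to unstimulated and stimulated DMSO wells, then concentration-response fitting.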
# DT40 TDP1 no CPT: qHTS for Inhibitors of human tyrosyl-DNA phosphodiesterase 1 (TDP1): qHTS in cells in absence of CPT | Potency, µM (series often up to 46.2 µM), inactives show at the highest dose activity change, negative = growth inhibition, usual class: inhibitors | actives 15% (n = 420,000) | DT40 Tdp1-/- hTDP1 cells, no CPT, ATP luminescence, 48 h; further: potency means the concentration at half of the fitted maximal effect; on the % scale 0 is the no-effect control and ±100 the full control effect; nearly all actives have a fitted effect of over 55% in size
#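 Chicken DT40 Tdp1-/- cells complemented with human TDP1, screened without camptothecin (DMSO vehicle only), 400 cells/well. Compounds pin-transferred, cells incubated at 37 °C for at least 48 hr. Growth read as ATP-dependent luminescence (CellTiter-Glo, 30 min at RT).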
# TDP1 inh: qHTS Assay for Inhibitors of Tyrosyl-DNA Phosphodiesterase (TDP1); Tyrosyl-DNA phosphodiesterase 1 (Homo sapiens), Q9NUW8; recombinant TDP1, AlphaScreen DNA substrate cleavage; Potency, µM (titrated, usually from 130 µM), for inactives: at the top dose activity change, negative = inhibition, actives largely listed as inhibitors; actives 0.28% (n = 350,000); AID 485290, 2010; further: potency means the concentration at half of the fitted maximal effect; on the % scale 0 is the no-effect control and ±100 the full control effect; nearly all actives have a fitted effect of over 40% in size
# Target sequence (Q9NUW8 whole entry, looked up): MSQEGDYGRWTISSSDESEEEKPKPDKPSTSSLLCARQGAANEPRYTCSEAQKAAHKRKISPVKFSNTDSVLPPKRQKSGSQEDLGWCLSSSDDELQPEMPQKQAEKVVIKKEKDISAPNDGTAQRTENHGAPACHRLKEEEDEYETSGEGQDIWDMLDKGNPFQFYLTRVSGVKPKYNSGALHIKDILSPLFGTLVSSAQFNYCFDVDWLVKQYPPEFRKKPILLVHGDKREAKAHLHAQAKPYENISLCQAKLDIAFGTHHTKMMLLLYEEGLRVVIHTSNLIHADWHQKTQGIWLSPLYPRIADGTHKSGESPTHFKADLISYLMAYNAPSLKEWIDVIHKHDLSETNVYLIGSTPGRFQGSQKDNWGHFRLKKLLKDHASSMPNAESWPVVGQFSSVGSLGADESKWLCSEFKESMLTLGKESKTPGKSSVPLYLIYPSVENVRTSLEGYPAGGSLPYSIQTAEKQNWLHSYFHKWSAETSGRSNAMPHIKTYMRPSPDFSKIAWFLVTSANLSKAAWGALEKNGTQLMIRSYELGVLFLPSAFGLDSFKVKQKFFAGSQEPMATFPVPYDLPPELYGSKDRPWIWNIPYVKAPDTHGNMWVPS
#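 AlphaScreen read-out: signal falls as enzyme removes the 3' tyrosine-FITC from a 5'-biotinylated DNA oligo (15 nM, 5 min, RT). Enzyme was E. coli-made recombinant Tdp1 at 1 nM, exposed to compound for 15 min beforehand; beads 10 ug/ml, 10 min.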
# HepG2 tox-1: qHTS for Inhibitors of TGF-b: Cytotox Counterscreen | HepG2 CAGA-GFP viability, ATP luminescence, 18 h | Potency, µM (titrated, usually from 46.1 µM), for the others: at the highest dose activity change, negative = cytotoxicity, usual class: cytotoxic | actives 0.76% (n = 410,000); further: potency means the concentration at half of the fitted maximal effect
#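 HepG2 CAGA-GFP cells (1000/well, DMEM with 1% FBS) received compound, then TGF-beta at 500 pg/mL final, and were incubated 18 hours at 37 degrees C. Viability was read by CellTiter-Glo luminescence. Media-only wells were set as complete cell-killing and DMSO as no toxicity.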
# IL1B secr inh: qHTS for Inhibitors of Inflammasome Signaling: IL-1-beta AlphaLISA Primary Screen. THP-1 LPS/ATP IL-1B secretion, AlphaLISA, 16 h; active compounds read low. actives 4.7% (n = 360,000). activity change, % at 57.5 µM. AID 743279, 2014; in the data active means activity change below about -50%; inconclusive means mostly about -30% to -49%; further: on the % scale 0 is the no-effect control and ±100 the full control effect
#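 THP-1 cells pretreated 1 hr with compounds (up to 57.5 uM final), then stimulated with LPS (250 ng/mL final) plus ATP (1.25 mM final); secreted IL-1B measured by AlphaLISA after 16 hr, decreased signal indicating inhibition.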
# TGFb confirm: qHTS for Inhibitors of TGF-b: Confirmation of Cherry Picks. Potency, µM (highest dose often 46.1 µM), without a hit: at the top dose activity, negative = inhibition, most hits filed as inhibitors. actives 63% (n = 1,600). HepG2 CAGA-GFP TGF-b reporter, GFP fluorescence, 18 h; cells stimulated with TGF-beta, 500 pg/mL. shares compounds with TGFb SMAD3 inh. AID 720534, 2013; further: potency means the concentration at half of the fitted maximal effect; on the % scale 0 is the no-effect control and ±100 the full control effect; nearly all actives have a fitted effect of over 65% in size
# HepG2 tox-2: qHTS for Inhibitors of TGF-b: Cytotox Counterscreen for Cherry Picks | shares compounds with TGFb SMAD3 inh | Potency, µM (top dose mostly 46.1 µM), without a hit: at the top dose activity, negative = cytotoxicity, most hits filed as inhibitors | HepG2 CAGA-GFP viability, ATP luminescence, 18 h; cells stimulated with TGF-beta, 500 pg/mL | actives 27% (n = 1,600); further: potency means the concentration at half of the fitted maximal effect; on the % scale 0 is the no-effect control and ±100 the full control effect; nearly all actives have a fitted effect of over 70% in size
# CCL64 TGFb inh: qHTS for Inhibitors of TGF-b: CCL64 Cells Orthogonal Assay for Cherry Picks. shares compounds with TGFb SMAD3 inh. actives 41% (n = 1,600). Potency, µM (doses to about 46.1 µM), for the others: top-dose activity, negative = inhibition, actives largely listed as inhibitors. CCL64 CAGA-GFP reporter, TGF-b stimulated, GFP fluorescence, 18 h; further: potency means the concentration at half of the fitted maximal effect; nearly all actives have a fitted effect of over 65% in size
# TGFb COP inh: qHTS for Inhibitors of TGF-b: Hit Validation in HepG2 Cells using COP promoter. shares compounds with TGFb SMAD3 inh. HepG2 COP-GFP TGF-b reporter, GFP fluorescence, 18 h; cells stimulated by added recombinant TGF-beta. Potency, µM (titrated, usually from 46.1 µM), inactives show at the highest dose activity, negative = inhibition, most hits filed as inhibitors. actives 3% (n = 1,600). AID 720537, 2013; further: potency means the concentration at half of the fitted maximal effect; nearly all actives have a fitted effect of over 70% in size
# * hit, by the source's call; i = inactive; ? = inconclusive; nt = not tested or not shown; [ ] = remark or other dose. Unless noted, the call rests on the fitted dose curve; in most records, active means well fitted curve in the direction sought with a large enough effect; inconclusive means small, poorly fitted or top-dose-only effect, or another doubt; inactive means no such curve, though single readings can be large; an effect the other way counts as inactive or inconclusive.
SMILES,DT40 TDP1 CPT,TGFb SMAD3 inh,DT40 TDP1 no CPT,TDP1 inh,HepG2 tox-1,IL1B secr inh,TGFb confirm,HepG2 tox-2,CCL64 TGFb inh,TGFb COP inh
Oc1ccccc1-c1nc(NCc2cccnc2)c2ccccc2n1,?,20µM*,?,6.8%,-20.9%,?,?,?,?,17.1%
CNC(=O)CSc1nnc(NC(=O)C2CC(=O)N(c3ccccc3OC)C2)s1 (centres undefined),-7.2%,1.1%,-1.1%,4.2%,5.5%,i,nt,nt,nt,nt
Cc1cccc(NS(=O)(=O)c2ccc(C)c(C(=O)NC3CCN(Cc4ccccc4)CC3)c2)c1,?,10µM*,?,nt,-16.1%,-21.4,?,-27.7%,?,5.0%
CC(=O)N1CCc2c(sc(NC(=O)c3ccc([N+](=O)[O-])o3)c2C(N)=O)C1,3.66µM*,3.55µM*,7.31µM*,nt,-91.1%,-80.0*,4.61µM*,5.8µM*,?,?
Cc1cc(C)nc(/N=C(\N)Nc2ccc(SC(F)F)cc2)n1,13µM*,8.91µM*,11.6µM*,3.8%,-38.3%,0.0,-25.2%,?,?,27.5%
CCOC(=O)c1cccc(NC(=O)Cn2ncc3c(=O)oc4ccccc4c32)c1,2.0%,-24.0%,-15.6%,-7.0%,-27.1%,nt,nt,nt,nt,nt
NC(Cc1ccc(C(F)(F)F)cc1)c1csc(NC(=O)Nc2ccccc2Cc2ccccc2)n1 (centres undefined),?,3.16µM*,23.1µM*,nt,6.31µM*,-60.6*,?,?,14.6µM*,?
N#C/C(=C/c1ccc([N+](=O)[O-])cc1)C(N)=O,-15.3%,5.1%,?,1.2%,-25.3%,-5.3,nt,nt,nt,nt
CCOc1ccc(N(C(=O)Cn2nnc3ccccc32)C(C(=O)NCc2ccccc2)c2ccc(OC)cc2)cc1 (centres undefined),-27.7%,?,-20.5%,3.7%,-10.4%,nt,nt,nt,nt,nt
NC(c1csc(NC(=O)Nc2ccc(OC(F)(F)F)cc2)n1)C1CCCCC1 (centres undefined),10.3µM*,8.91µM*,9.2µM*,nt,7.94µM*,-111.8*,?,18.4µM*,20.6µM*,?
CN(CCOc1ccccc1)C(=O)C1CCN(C(=O)c2ccc(F)cc2)CC1,?,?,?,4.3%,0.0%,10.2,-16.3%,9.6%,-3.5%,11.7%
COc1ccc(NC(=O)CSc2nc3ccccc3c(=O)n2CCC(=O)NC2CCCCC2)c(OC)c1,-2.5%,-1.6%,-4.6%,2.5%,1.1%,nt,nt,nt,nt,nt
Nc1nnnn1/N=C/C(Br)=C/c1ccccc1,0.461µM*,3.55µM*,0.581µM*,1.9%,-30.1%,-93.0*,?,?,?,33.7%
O=C(NN1C(=O)NC2(CCCCC2)C1=O)c1ccc(Cl)s1,13.6%,24.8%,?,0.5%,0.4%,-0.5,nt,nt,nt,nt
O=C(N=Nc1c(O)[nH]c2ccc(Br)cc12)c1ccccc1-n1cccc1,4.61µM*,?,2.59µM*,10.1%,-22.4%,2.4,7.31µM*,?,18.4µM*,45.1%
CN(C)S(=O)(=O)N1CCc2ccc(NC(=O)c3ccc(C(F)(F)F)cc3)cc2C1,16.4µM*,?,23.1µM*,nt,-38.3%,?,-0.3%,?,-24.2%,0.8%
CCOC(=O)C1CCN(C(=O)NS(=O)(=O)c2ccc(C)cc2)CC1,-6.0%,5.5%,-0.4%,-2.7%,16.4%,-9.9,nt,nt,nt,nt
Cc1c(C(=O)Nc2cccnc2Cl)oc2ccccc12,-4.5%,0.8%,-4.0%,-12.3%,-10.6%,15.7,nt,nt,nt,nt
Oc1ccc(-c2cnccn2)cc1CN1CCN(C2CCCCC2)CC1,-75.1%[9.04 µM],nt,-21.4%,nt,nt,nt,nt,nt,nt,nt
Oc1c(C(c2ccccn2)N2CCCCC2)cc(Cl)c2cccnc12 (centres undefined),18.4µM*,7.94µM*,10.3µM*,10.8%,-40.6%,78.8,?,?,?,-0.4%
Cc1ccc(C2(C)NC(=O)N(CC(=O)N3CCN(S(=O)(=O)c4cccs4)CC3)C2=O)cc1 (centres undefined),-15.9%,3.8%,-25.8%,0.9%,-14.1%,14.3,nt,nt,nt,nt
O=C(Nc1ccc(F)cc1)Nc1cc(OCC(F)(F)F)cc(OCC(F)(F)F)c1,2.59µM*,3.98µM*,4.61µM*,-1.1%,8.91µM*,-61.0*,6.51µM*,?,7.31µM*,46.9%
COc1ccccc1-c1nnc2n1N=C(c1c(OC)cccc1OC)CS2,nt,nt,nt,3.8%,nt,nt,nt,nt,nt,nt

# Source: PubChem BioAssay
